Screens as filed in PubChem BioAssay.
697 NFkB inh: inhibitors of PMA/ionomycin-induced NF-kB reporter, 697 cells, primary screen, B-cell NF-kB inhibitor project, cell-based, luminescence, uHTS. AID 435022, 2010. 697 B-cell NF-kB luciferase reporter, 16 h. inhibition, % at 4 µM. 330,000 compounds, 0.33% hits; in the data active means inhibition above about 35%
Jurkat NFkB inh: inhibitors of induced NF-kB luciferase reporter, primary screen, TCR NF-kB activation inhibitor project, cell-based, luminescence, uHTS | Jurkat, PMA/ionomycin-induced NF-kB luciferase reporter | inhibition, % at 4 µM | 330,000 compounds, 0.53% hits | AID 435003, 2010; in the data active means inhibition above about 50%
Shn3 inh set2: reduction of Shn3 3'UTR firefly luciferase signal, primary screen, Schnurri-3 inhibitor project, cell-based, Clone20 osteoblasts, set 2 | 360,000 compounds, 0.52% hits | Clone20 osteoblast Shn3 3'UTR firefly luciferase, 24 h | inhibition, % at 12.5 µM;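 active means mean inhibition of at least 75% with every replicate also reaching 75%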
Gli-Sufu antag: Gli-Sufu pathway antagonists, primary screen, luciferase luminescence, Sufu-KO-LIGHT cells, uHTS | Sufu-KO-LIGHT fibroblasts, Gli luciferase reporter luminescence | inhibition, % at 5 µM | 340,000 compounds, 0.74% hits;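 active means inhibition above about 55%, limit read from the data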
Mdm2-MdmX inh: inhibitors of human Mdm2-MdmX association, primary screen, cell-based, luminescence, split luciferase, SaOS-2, uHTS; Protein Mdm4 (Homo sapiens) + E3 ubiquitin-protein ligase Mdm2 (Homo sapiens), …; SaOS-2 split-luciferase Mdm2/MdmX complementation; inhibition, % at 8 µM; 330,000 compounds, 3% hits;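 active means inhibition of at least 50% at 8 µM in the primary screen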
Target sequence (O15151 whole entry, looked up): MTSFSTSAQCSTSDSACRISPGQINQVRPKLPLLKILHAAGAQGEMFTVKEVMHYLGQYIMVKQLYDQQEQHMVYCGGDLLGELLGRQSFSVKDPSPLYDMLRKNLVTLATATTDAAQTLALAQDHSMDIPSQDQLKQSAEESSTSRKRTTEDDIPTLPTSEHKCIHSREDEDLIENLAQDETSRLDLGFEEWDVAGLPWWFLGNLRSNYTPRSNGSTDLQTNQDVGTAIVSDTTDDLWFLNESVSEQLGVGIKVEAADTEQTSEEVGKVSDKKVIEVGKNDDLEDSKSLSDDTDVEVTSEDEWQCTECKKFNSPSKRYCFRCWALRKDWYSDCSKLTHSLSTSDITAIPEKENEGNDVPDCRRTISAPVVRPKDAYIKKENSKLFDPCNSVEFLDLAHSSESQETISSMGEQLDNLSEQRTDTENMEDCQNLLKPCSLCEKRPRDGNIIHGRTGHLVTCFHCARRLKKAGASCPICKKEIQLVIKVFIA
Target sequence (Q00987 whole entry, looked up): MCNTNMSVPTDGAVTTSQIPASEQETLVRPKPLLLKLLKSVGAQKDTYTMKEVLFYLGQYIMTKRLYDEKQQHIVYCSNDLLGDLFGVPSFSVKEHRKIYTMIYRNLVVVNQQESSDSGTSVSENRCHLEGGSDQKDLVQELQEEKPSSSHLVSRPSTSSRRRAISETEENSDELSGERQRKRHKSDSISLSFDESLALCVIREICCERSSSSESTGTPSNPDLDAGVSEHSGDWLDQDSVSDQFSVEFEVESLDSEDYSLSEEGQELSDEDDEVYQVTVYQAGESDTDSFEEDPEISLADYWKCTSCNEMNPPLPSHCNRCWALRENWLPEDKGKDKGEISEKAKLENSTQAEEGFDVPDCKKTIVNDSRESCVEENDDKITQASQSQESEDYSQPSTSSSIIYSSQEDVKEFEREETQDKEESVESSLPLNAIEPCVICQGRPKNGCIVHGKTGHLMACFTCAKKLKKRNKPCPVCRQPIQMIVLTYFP
697 NFkB conf: PMA/ionomycin-induced NF-kB reporter inhibitors, 697 retest, confirmation, B-cell NF-kB inhibitor project, cell-based, luminescence, single concentration | shares compounds with 697 NFkB inh | 697 B-cell NF-kB luciferase, 16 h | inhibition, % at 4 µM | 2,000 compounds, 35% hits; in the data active means inhibition mostly above about 28%, no sharp cut-off; inactive means mostly below about 22%
A number is an active result; n = inactive; x = not tested or not shown. An excerpt weighted towards active compounds, which were near 3.8% of everything screened.

SMILES	697 NFkB inh	Jurkat NFkB inh	Shn3 inh set2	Gli-Sufu antag	Mdm2-MdmX inh	697 NFkB conf
COc1ccc(/C=C2\SC(=S)N(CC(=O)N3CCN(C)CC3)C2=O)cc1	n	n	n	n	n	x
COC(=O)N/N=C/c1cc(N=Nc2ccccc2)ccc1O	n	n	n	n	n	x
Cc1ccc(/C=C2\SC(=S)N(CCCC(=O)Nc3cccc(C(=O)O)c3)C2=O)cc1	76	n	n	n	n	88
CCc1noc(C)c1C(=O)OCC(=O)Nc1c(F)cccc1F	n	n	n	n	n	x
Cc1ccc(S(=O)(=O)/C(=C\N(C)C)c2cnc(Cl)s2)cc1	36	n	n	n	n	n
Cc1nnc2ccc(-c3ccc(NC(=O)Cc4cccs4)cc3)nn12	36	n	n	n	n	n
COc1cc(C(=O)Nc2nc(OC)c(-c3ccccc3)c(OC)n2)cc(OC)c1OC	38	n	n	n	n	n
COC(=O)[C@H](C)NC(=O)Nc1cccc(C(F)(F)F)c1	36	n	n	n	n	n
O=C(N/N=C/c1ccc2c(c1)OCO2)c1cc(-c2ccccc2Cl)nc2ccccc12	n	n	n	n	n	x
Cc1ccc(S(=O)(=O)NCC(=O)OC(C)C(=O)NC(=O)NC2CCCCC2)cc1C (centres undefined)	n	n	n	n	n	x
Cn1ncc2c(Nc3ccc(O)cc3)nc(Cl)nc21	n	n	n	n	n	x
COC(=O)C1=C(C)N(c2ccc(S(N)(=O)=O)cc2)C(=O)C1	n	n	n	n	n	x
CC(C)(C)c1ccc(-c2nnc(SCC(=O)NC3CC3)o2)cc1	57	n	n	n	n	39
CC(C)n1cnnc1SCC(=O)NNC(=O)COc1ccc(Cl)cc1	n	n	n	n	n	x
COc1ccc(/C=C2\SC(=S)N(CCC(=O)Nc3cccc(C(=O)O)c3)C2=O)cc1	42	n	n	n	n	39
CCOc1ccccc1NC1=C(Cl)C(=O)N(Cc2ccccc2)C1=O	n	n	n	n	n	x
Cc1nc(N)nc(-c2ccccc2O)n1	n	n	n	n	n	x
N#Cc1c(F)cccc1NCc1cccnc1	n	n	n	n	n	x
COc1cccc2sc(NN)nc12	n	n	n	n	n	x
COC(=O)[C@@]12CCCN1[C@H](c1ccc(-c3ccccc3)cc1)[C@@H]1C(=O)N(C)C(=O)[C@@H]12	n	n	n	n	n	x
CNc1cc(-c2cccc(N(C)C)c2)ncn1	x	x	n	x	x	x
CCCCCCN1C[C@@H](O)[C@H](n2cc(C3CC3)nn2)C[C@@H]1c1ccc(Cl)cc1	x	x	n	x	x	x
CCOc1ccc(-c2nnc(SCC(=O)NC3CC3)o2)cc1	60	n	n	n	n	56
CC(C)(C)C(=O)CSc1nc(N)cc(=O)[nH]1	n	n	n	n	n	x
CC1=NOC(=O)/C1=C\c1ccc(-c2ccc(Cl)c(C(=O)O)c2)o1	n	n	n	n	n	x
SMILES	697 NFkB inh	Jurkat NFkB inh	Shn3 inh set2	Gli-Sufu antag	Mdm2-MdmX inh	697 NFkB conf
COCCN(C(=O)COC(=O)C1CCCCC1)c1c(N)n(Cc2ccccc2)c(=O)[nH]c1=O	x	x	n	x	x	x
Cc1cc(C)cc(NC(=O)Nc2ccc(NC(=O)c3ccccc3O)cc2)c1	36	n	n	n	n	37
COc1ccc(/C=C2\SC(=S)N(CCC(=O)Nc3ccc(O)cc3)C2=O)cc1	48	n	n	n	n	37
COc1cccc(/C=C2\SC(=S)N(CCCC(=O)Nc3ccc(C(=O)O)cc3)C2=O)c1	53	n	n	n	n	61
COc1ccc(NC(=O)CN(C)C(=O)c2cc(CN3C(=O)c4ccccc4C3=O)ccc2OC)cc1	n	n	n	n	n	x
Cc1ccc(/C=C2\SC(=S)N(CCC(=O)NNC(=O)c3cccc(O)c3)C2=O)cc1	40	n	n	n	n	n
CCC(CO)Oc1cc(NCc2ccccc2O)c2ncn(C(C)C)c2c1 (centres undefined)	45	n	n	n	n	46
O=C(Nc1cccc(S(=O)(=O)N2CCCCC2)c1)C1CC(=O)N(c2ccc3c(c2)OCCO3)C1 (centres undefined)	n	n	n	n	n	x
CCN(CC)CCOC(=O)c1ccc(NC(=O)CCCN2C(=O)S/C(=C/c3ccc(OC)cc3)C2=S)cc1	52	n	n	n	n	60
CC1CC(C)CN(S(=O)(=O)c2ccc(C(=O)NCCCn3ccnc3)cc2)C1 (centres undefined)	70	n	n	n	n	50
COc1ccc(/C=C2\SC(=O)N(CCCC(=O)Nc3ccc(C(=O)O)cc3)C2=O)cc1OC	62	n	n	n	n	71
CC(C)(C)c1ccc(-c2noc(CCC(=O)NCc3ccco3)n2)cc1	96	n	n	70	n	94
COC(=O)Cc1ccc(NC(=O)c2ccc(Br)o2)cc1	n	n	n	n	n	x
C[C@H]1CN([C@@H](C)CO)C(=O)Cc2cc(NC(=O)Cc3ccccc3)ccc2O[C@H]1CN(C)C(=O)Nc1cccc2ccccc12	n	n	n	n	n	x
CC1CCN(c2ccc(C(=O)OCC(=O)NCCN3C(=O)CSC3=O)cc2[N+](=O)[O-])CC1	38	n	n	n	n	n
C[C@@H]1CN([C@@H](C)CO)C(=O)c2cc(NS(C)(=O)=O)ccc2O[C@@H](C)CCCCO[C@H]1CN(C)Cc1ccc2c(c1)OCO2	x	x	n	x	x	x
CCNc1nc(NCC)n2c(SCC(=O)Nc3ccc(C)cc3Br)nnc2n1	n	n	n	n	n	x
CC1CC(C)(C)Nc2ccc(OC(=O)c3ccco3)cc21 (centres undefined)	53	n	n	n	n	63
CCOc1ccc(/C=C2/SC(=S)N(CCC(=O)Nc3ccc(C(=O)O)cc3)C2=O)cc1	77	n	n	n	n	77
COCCCn1c(=O)/c(=C\c2cccc(OC)c2OC)s/c1=C(/C#N)C(=O)Nc1ccc(C(=O)O)cc1	43	n	n	n	n	37
O=C(Nc1ccc(-c2ccccc2)cc1)c1ccccc1	n	n	n	n	n	x
Cc1ccc2c(c1)-c1nc3ccccc3cc1C2=NC1CCCCC1	x	x	n	n	x	x
Cc1ccc(/C=C2\SC(=S)N(CCC(=O)Nc3cccnc3)C2=O)cc1	52	n	n	n	n	n
O=C(CCC(=O)N1CCOCC1)NCCc1ccc(Cl)cc1Cl	n	n	n	n	n	x
COC(=O)c1ccc(-c2cc3onc(-c4ccccc4)c3c(=O)n2C)cc1	n	n	n	n	n	x
